Laboratory results: PubChem BioAssay (NCI)
Compounds without any hit were thinned out: in the full panel of roughly 83,000, 20% have a hit.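 Plates (96-well) were seeded with cells, treated with compound at one concentration, and incubated for 48 hours before percent growth was determined.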 Values without a mark were called inactive. Activity calls are given as the source filed them. Rule for the calls: active = growth percent below 10; inactive = the rest.

Each compound was assayed on MOLT-4 leukemia (assay: NCI-60 one-dose screen, 48 h (100 = growth as untreated, 0 = no growth, -100 = all killed)). Settings: 10 µM unless noted.

SMILES | growth
CN1C(=O)N(C)C2C1NN=c1s/c(=C\c3ccccc3)c(=O)n12 (stereo not drawn) | 58.1%
Cc1ccc(/C=C/c2c(C(=O)/C=C/c3ccc(Cl)cc3)c(C)nc3ccccc23)cc1 | 0.928% (active)
COc1ccc2[nH]c(O)c(/C=c3/cc4c(c(-c5ccc(F)c(OC)c5)n3)=Nc3ccccc3-4)c2c1 | 1.77% (active)
O=C(Cc1ccc(F)c(F)c1)Nc1cc(C2(C(F)(F)F)CC2)nn1Cc1ccccc1 | 8.42% (active)
O=C1NC(=Nc2ccc(Cl)cc2)S/C1=C\c1cn(-c2ccccc2)nc1-c1ccccc1 | 81.7%
CCN1C(=O)N(CC)C2Nn3c(s/c(=C4\C(=O)N(C)c5ccccc54)c3=O)=NC21 (stereo not drawn) | 60.5%
Cc1c(C)c2c(c(C)c1OCC(=O)O)CC[C@@](C)(CCC[C@@H](C)CCC[C@@H](C)CCCC(C)C)O2 | -1.22% [50 µM] (active)
Cc1occc1-c1n[nH]c(=S)n1N1C(=O)CSC1=S | 99.7%
COc1ccc2c(c1)O/C(=C/c1ccc(OCC(=O)c3ccccc3)cc1)C2=O | 90.3%
c1ccc(-c2nc([P+](c3ccccc3)(c3ccccc3)c3ccccc3)c(N3CCOCC3)o2)cc1 | 7.65% (active)
Cc1cccc(Cc2cnc(NC(=O)/C=C/c3ccco3)s2)c1 | 15.9%
CCN(CC)CCCC(C)Nc1c2ccc(Cl)cc2nc2ccc(O)cc12 (stereo not drawn) | 7.11% (active)
CC1=C(SCCC(=O)OC(C[Se]C2=C(C)C(=O)c3ccccc3C2=O)C(=O)NCCCCCC(=O)OCc2ccccc2)C(=O)c2ccccc2C1=O (stereo not drawn) | 10.9%
